In PubChem BioAssay AID1626 (SRMLSC, 2009) one finds inhibition data, which are given here for 59 compounds.

The whole screen tested about 220,000 compounds, of which about 2,000 (0.91%) were called active. Not shown: some 2% with an inconclusive outcome. Rule as the data show it: inconclusive = inhibition above about 80% without an active follow-up result; inactive = below that; test concentration not stated here. Not all results are given here. Entries with a potency or affinity are not part of this list.

The nature of this assay: M. tuberculosis H37Rv growth inhibitors, H37Rv strain (AID 1626).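 Also: bacteria incubated seven days before Alamar blue readout; 0% = bacteria only wells and 100% = bacteria with antibiotic wells.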 Conditions: stronger effect = higher value, concentration not given here.
As a reminder, the inhibition is the drop in the measured response relative to a control, in per cent. For the compound `COc1cc(NC(=O)CCCc2c[nH]c3ccccc23)cc(OC)c1`, the inhibition was 13% (inactive).
As for `COc1ccc(/C=N/NC(=O)c2cc(C34CC5CC(CC(C5)C3)C4)[nH]n2)cc1OC`, the figure is -1.09% (inactive); as for `COCCN1C(=O)N[C@@H](c2cccc(F)c2)C(C(=O)OC)=C1C`, -7.87% (inactive).
As for `CC(=O)c1ccc(NC(=O)C(NC(=O)c2ccccc2)=C(C)C)cc1`, the inhibition is -4.51% (inactive).
For the compound `Clc1ccc(-c2nc3cnccn3c2Nc2ccc3c(c2)OCO3)cc1`, the inhibition is 31% (inactive).
As for `Cc1ccc2nc(-c3cccnc3)c(Nc3ccccc3C)n2c1`, the figure is 5.59% (inactive).
Take `Cc1cccc2nc(-c3cccnc3)c(Nc3ccccc3)n12`: the inhibition is -0.36% (inactive).
Turning to `Cc1ccccc1Nc1c(-c2ccncc2)nc2ccc(Cl)cn12`, the inhibition was -2.88% (inactive).
Turning to `Clc1ccc(-c2nc3ncccn3c2Nc2ccc3c(c2)OCO3)cc1`, the inhibition is 7.95% (inactive).
Consider `Cc1ccc2nc(-c3ccco3)c(Nc3ccccc3)n2c1`, for which the inhibition was 2.97% (inactive).
In the case of `Cc1cccc2nc(-c3ccco3)c(Nc3ccccc3)n12`, the inhibition is -7.83% (inactive).
`Cc1ccc2nc(-c3ccncc3)c(Nc3ccccc3)n2c1`: the inhibition is 2.3% (inactive).
On to `CCN1CCN(C(=O)COc2ccc3c(c2)C(=O)CC2(CCN(C(C)=O)CC2)O3)CC1`, for which the inhibition is -8.68% (inactive).
`CCOC(=O)C1CCN(C(=O)CSc2ccc(Cl)cc2)CC1`: the inhibition was 1.63% (inactive).
In the case of `O=C(c1ccc([N+](=O)[O-])c(CS(=O)(=O)c2ccc(Cl)cc2)c1)N1CCCCC1`, the inhibition was 3.1% (inactive).
As for `CCOC(=O)CSc1ccc2nnc(CCNS(=O)(=O)c3ccc(C)cc3)n2n1`, the figure is 4.15% (inactive).
With `Cc1oc(C(C)(C)C)c(CN2CCCC2)c1C(=O)O`, the inhibition is 5.71% (inactive).
In the case of `Cc1cccc(-c2nnc(SCC#N)n2C)c1`, the inhibition is 1.96% (inactive).
As for `CCOC(=O)c1cc(C(C)(C)C)nc(SC)c1C#N`, the figure is 0.56% (inactive).
As to `COc1ccc(C(O)P(=O)(OCC(C)C)OCC(C)C)c(OC)c1` (centres undefined), the inhibition was 5.08% (inactive).
In the case of `Cc1cc(C)n2nc(C(=O)Nc3nccs3)nc2n1`, the inhibition was -4.36% (inactive).
For `O=c1c2c3c(sc2nc2sc(CN4CCOCC4)cn12)CCCC3`, the inhibition is -5.88% (inactive).
On to `CC(=O)Nc1c(C(=O)C2CC2)oc2ccccc12`, for which the inhibition was 8.66% (inactive).
`O=C(O)CCSCC(=O)Nc1c(C(=O)C2CC2)oc2ccccc12`: the inhibition is -2.71% (inactive).
As for `CC1(C)Cc2ccccc2C(N/N=C/c2ccc([N+](=O)[O-])cc2)=N1`, the figure is 3.59% (inactive); as for `CSCCC(NC(=O)c1ccc([N+](=O)[O-])cc1Cl)C(=O)OCC(=O)NCCCc1ccccc1` (centres undefined), -2.31% (inactive).
With `CC(=O)Nc1ccccc1-c1ccc(C)o1`, the inhibition is -8.39% (inactive).
As for `Cc1cnc(C(=O)Nc2ccccc2-c2ccc(C)o2)cn1`, the figure is -0.7% (inactive); as for `CCC(=O)N(C)CCc1cc2c(c(OC)c1/C=N/NC(=O)[C@H]1C[C@@H]1c1ccccc1)OCO2`, -2.15% (inactive).
For `CN(C)c1ccc(NC(=S)NC(=O)/C=C/c2ccc(Cl)cc2)cc1`, the inhibition was 5.85% (inactive).
In the case of `COc1cc(C(CCN2CCCCC2)c2c(OC)cc(OC)c3c(C)cc(=O)oc23)cc(OC)c1OC` (centres undefined), the inhibition is -3.67% (inactive).
`COc1cc(C(CCN2CCCC2)c2c(OC)cc(OC)c3ccc(=O)oc23)cc(OC)c1OC` (centres undefined): the inhibition is -13% (inactive).
Take `COc1cc(C(CCN2CCCC2)c2c(OC)cc(OC)c3c(C)cc(=O)oc23)cc(OC)c1OC` (centres undefined): the inhibition was -6.56% (inactive).
With `COc1cc(C(CCN2CCOCC2)c2c(OC)cc(OC)c3c(C)cc(=O)oc23)cc(OC)c1OC` (centres undefined), the inhibition is -15.3% (inactive).
As for `Cn1nc(-c2ccc(OCC(N)=O)cc2)c2ccccc2c1=O`, the figure is 9.43% (inactive); as for `O=S(=O)(Nc1ccc(-c2cn3ccsc3n2)cc1)c1ccc2c(c1)OCCO2`, -7.36% (inactive); as for `O=C(O)c1cccc(CSc2ncn[nH]2)c1`, 3.99% (inactive).
As for `Cc1ccc(-n2cc(CN(C)Cc3nccn3C)c(-c3ccc(F)cc3)n2)cc1`, the figure is 60.4% (inactive); as for `CCn1ccnc1CN(C)Cc1cn(-c2ccccc2)nc1-c1ccc(OC)cc1F`, 15% (inactive); as for `CN(Cc1ncc[nH]1)Cc1cn(-c2ccccc2)nc1-c1ccc2c(c1)OCO2`, 6.67% (inactive).
For `Cc1ccc(C)c(-n2cc(CNCCCn3cccn3)c(-c3ccccc3)n2)c1`, the inhibition is -1.54% (inactive).
With `CN(Cc1cn(-c2ccccc2)nc1-c1ccc2c(c1)OCO2)Cc1nccn1C`, the inhibition was 2.66% (inactive).
As for `Cc1ccc(-n2cc(CN3CCN(Cc4nccn4C)CC3)c(-c3cccc(C)c3)n2)cc1`, the figure is -0.87% (inactive); as for `Cc1ccc(-n2cc(CN(C)CCc3cn[nH]c3)c(-c3cccc(C)c3)n2)cc1`, 6.61% (inactive); as for `CCn1ccnc1CNCc1cn(-c2cc(C)ccc2C)nc1-c1ccccc1`, 72% (inactive).
With `CCS(=O)(=O)c1nc(S(=O)(=O)c2ccc(C)cc2)c(NCCCN(C)C)s1`, the inhibition is -3.12% (inactive).
Consider `Cc1cccc(C(=O)N(c2ccccn2)C(C)c2ccco2)c1` (centres undefined), for which the inhibition was -1.89% (inactive).
Turning to `CC(c1ccccc1F)n1cc(C(=O)NCc2ccncc2)nn1` (centres undefined), the inhibition is -6.06% (inactive).
As for `O=C(NNC(=O)c1cc2cc(OC(F)(F)F)ccc2[nH]1)c1cccc(C(F)(F)F)c1`, the figure is 0.47% (inactive); as for `CN(C)S(=O)(=O)c1ccc2c(c1)c(=O)c(C(=O)NCCCN1CCCCCC1)cn2C`, 0.45% (inactive).
As for `O=C(COC(=O)c1ccccc1O)Nc1cc([N+](=O)[O-])ccc1Cl`, the figure is -5.14% (inactive); as for `S=C(NC1CCCCC1)c1ccc2c(c1)OCO2`, 0.26% (inactive).
In the case of `Cc1ccc(-n2cc(CNCCCn3cccn3)c(-c3cccc(C)c3)n2)cc1`, the inhibition was 69.4% (inactive).
As to `CCN1CC(CN(C)Cc2cn(-c3ccc(C)cc3)nc2-c2cccc(C)c2)CC1=O` (centres undefined), the inhibition is 13.5% (inactive).
As for `CCCCOC(=O)c1ccc(N)cc1`, the figure is 78.1% (inactive).
As for `CC(C)OC(=O)c1ccc(NC(=O)c2ccccc2)cc1`, the figure is 69.1% (inactive); as for `CCC(=O)Nc1cccc2c1C(=O)N(C)C2=O`, -8.82% (inactive); as for `COc1ccc(CCNC(=O)Cc2nn(C)c(=O)c3ccccc23)cc1OC`, 1% (inactive).
Take `Cc1nnc(NC(=O)CSc2nnc(Cc3cccn3C)n2-c2cccc(C(F)(F)F)c2)s1`: the inhibition was 4.46% (inactive).
